Source: PubChem (National Center for Advancing Translational Sciences (NCATS))
An excerpt weighted towards active compounds, which were near 13% of everything screened.
Shiga inhibitor = A qHTS for Small Molecule Inhibitors of Shiga Toxin | inhibition, % at 38.7 µM | 290,000 tested, 9.2% active | Vero cells, Shiga toxin protein synthesis inhibition reporter; in the data active = inhibition mostly above about 28%, no sharp cut-off; inactive = mostly below about 43%; also: 0% is about no effect
Marburg entry inh = qHTS for inhibitors of binding or entry into cells for Marburg Virus; Marburg virus pseudotyped entry inhibition, cell reporter; AID 540276, 2011; Potency, µM (series often up to 37.8 µM), inactives show at the highest dose activity change, negative = inhibition, actives largely listed as inhibitors; 300,000 tested, 1.8% active; calls by dose curve; tested in HEK293 cells; also: potency is read from the fitted curve at half-maximal effect; % is scaled to controls: 0 for no effect and ±100 for the full control effect
FMDV inh = High Throughput Screening for Foot and Mouth Disease Virus Antivirals; FMDV antiviral cell-based qHTS; Potency, µM (highest dose often 57.9 µM), without a hit: at the highest dose activity change, negative = inhibition, most hits filed as inhibitors; 410,000 tested, 1.2% active; calls by dose curve; tested in HEK293T cells; also: read-out not given here; potency is read from the fitted curve at half-maximal effect; % is scaled to controls: 0 for no effect and ±100 for the full control effect; nearly all actives have a fitted effect of over 45% in size
HCV inhibitor = qHTS Assay for Inhibitors of Hepatitis C Virus (HCV); Huh7.5.1 HCVcc-Cre infection, luciferase reporter, 44 h; Potency, µM (series often up to 41.8 µM), without a hit: at the highest dose activity change, negative = inhibition, actives largely listed as inhibitors; 340,000 tested, 3.4% active; active = well fitted inhibition curve with a large enough effect; inconclusive = small, poorly fitted or top-dose-only effect, or another doubt; inactive = no such curve, though single readings can be large or run the other way; also: potency is read from the fitted curve at half-maximal effect; % is scaled to controls: 0 for no effect and ±100 for the full control effect
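Infectious HCVcc-Cre (~0.5 moi) was added to cells just after compound, with cells seeded 4 h earlier at 1,000 per well. Luciferase activity after 44 h culture reported infection; substrate was incubated 15 min at room temperature before reading.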
Lassa entry inh = qHTS for Inhibitors of binding or entry into cells for Lassa Virus; Lassa virus pseudotype entry inhibition, cell reporter; Potency, µM (top dose mostly 37.9 µM), without a hit: at the highest dose activity change, negative = inhibition, hits mostly inhibitors; 300,000 tested, 1.2% active; calls by dose curve; tested in HEK293 cells; also: potency is read from the fitted curve at half-maximal effect; % is scaled to controls: 0 for no effect and ±100 for the full control effect; nearly all actives have a fitted effect of over 50% in size
CHX counter = Cycloheximide Counterscreen for Small Molecule Inhibitors of Shiga Toxin. 300,000 tested, 12% active. cell reporter, cycloheximide protein synthesis inhibition counterscreen. max response, %; in the data active = max response mostly above about 13%, no sharp cut-off; inactive = mostly below about 14%; also: read at 38.3 µM for the half of the compounds with a filed dose; 0% is about no effect
The depositor's hits bear a star; u = inconclusive; x = not tested or not shown; [ ] = dose if it differs, or a comment.

SMILES	Shiga inhibitor	Marburg entry inh	FMDV inh	HCV inhibitor	Lassa entry inh	CHX counter
O=C(CCl)N1CCN(S(=O)(=O)c2ccc3c(c2)OCCCO3)CC1	x	x	25µM*	u	x	x
CC(=O)Nc1ccc(C)cc1	x	x	-25%	-14%	x	x
CCOc1ccc(NC(=O)C/C(C)=N/NC(=O)c2cnccn2)cc1	32*	x	-16%	-2%	x	22*
CCCOc1ccccc1/C=C1\SC(N)=NC1=O	-8	20%[46.1 µM]	-10%	13%	4%[46.1 µM]	2
CCN(CC)CCn1c2c(c(SCC(=O)Nc3nc4ccc(C)cc4s3)nc1=O)CCC2	x	u	-7%	u	9%	x
CN(C)/C=N/c1sc2c(c1C(N)=O)CCCC2	4	4%	30%	u	15%	17
O=C(c1ccccc1)c1ccc(OCC(=O)N2CCOCC2)cc1	46*	x	13%	18%	x	17
O=C(Nc1ccc2c(c1)OCCO2)C1CCCN1C(=O)Nc1ccccc1 (stereo not drawn)	-11	1%[46.1 µM]	5%	21%	-1%	-10
Cc1ccc(NC(=O)C2COc3ccccc3O2)cc1C (stereo not drawn)	x	4%	29%	10%	3%	26*
CCN(CC)c1ccc(C(=O)OCC(=O)NC2CCCCC2C)cc1 (stereo not drawn)	-4	-3%[46.1 µM]	-21%	-23%	-21%	-2
COc1ccc(N2CCN(C(c3cc4cc(C)ccc4[nH]c3=O)c3nnnn3Cc3ccccc3)CC2)cc1 (stereo not drawn)	-4	u	-3%	-27%	u	-1
Cc1ccc(OCc2nc(-c3cccnc3)no2)cc1C	73*	u	17%	-9%	u	25*
COC(=O)C1=C(c2c(C)noc2C)C[C@@H]2CC[C@H]1N2C(=O)NCCNC(C)=O	x	x	-6%	10%	x	x
CCOc1ccccc1NC(=O)c1cccc(NC(=O)CC(c2ccccc2)c2ccccc2)c1	-12	u	-11%	u	u	8
Cc1cc(NC(=O)C(C)C)n(-c2nc3ccccc3s2)n1	69*	x	23%	u	x	31*
COC(=O)N1C(=O)[C@@](c2ccccc2)(C(C)C)N1C(=O)OC	10	x	u	29%	x	20*
CCN(c1ccccc1)S(=O)(=O)c1ccc(Oc2ccc([N+](=O)[O-])cc2)nc1	x	-26%	-29%	u	u	x
Cc1cc(=O)oc2cc(OCC3CC(c4ccccc4)=NO3)ccc12 (stereo not drawn)	53*	u	9%	u	u	21*
COc1ccc(/C(C)=N/NC(=O)CNC(=O)c2ccco2)cc1	-3	u	-16%	-3%	14%	-2
Cc1cccc(NC(=O)CN2C(=S)NC(C)(C)CC2C)c1 (stereo not drawn)	-4	7%	-13%	5%	u	-2
CCOC(=O)N1CCC(NC(=O)c2cc(C(=O)Nc3cccc(C(F)(F)F)c3)ccc2CO)CC1	13	x	u	13µM*	x	-2
Cc1n[nH]c(=S)n1/N=C/c1ccc(OCc2ccc(Cl)cc2)cc1	4	6%	18%	-11%	18%	3
O=C(CCN1C(=O)c2ccccc2S1(=O)=O)Nc1ccc2c(c1)OCCO2	37	0%	x	11%	1%	34*
CC(C)=CC(=O)Nc1nnc(C(C)C)s1	53	u	36%	9%	u	46*
Cc1ccc2nc(C)cc(N/N=C/c3ccccc3O)c2c1	27*	x	26%	-14%	x	22*
CCN(C(=O)CSc1nc2ccccc2nc1Cc1ccc(F)cc1)c1cccc(C)c1	x	x	-27%	x	u	x
O=C(O)CCC(NC(=O)c1cncc(O)c1)C(=O)O (stereo not drawn)	-20	18%	-9%	19%	-3%	-6
Cc1oc(-c2ccc(Cl)cc2)nc1CS(=O)CC(=O)NCc1ccc2c(c1)OCO2 (stereo not drawn)	2	x	-28%	-22%	x	5
CN(C)C(CNC(=O)c1ccc2ccccc2c1)c1ccco1 (stereo not drawn)	77*	8%[46.1 µM]	61%	-26%	13%	32*
COc1cccc2cc(C(=O)N3CCCCCCC3)c(=O)oc12	44*	u	29%	15%	12%[46.1 µM]	32*
